In the library only some 2.5% were active in any assay of this set; here they are far more common.
ULK1 inh – ULK1 kinase inhibitors, primary screen, biochemical, AlphaScreen; Serine/threonine-protein kinase ULK1 (Homo sapiens), O75385; AlphaScreen Atg13 phosphorylation by ULK1, luminescence; inhibition, % at 5.96 µM; 30,000 compounds, 1.9% hits; AID 1259251, 2017; in the data active means inhibition above about 43%;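 further: 0% = median of compound wells and 100% = no enzyme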
ASK1 inh – ASK1 kinase inhibitors, primary screen, biochemical, AlphaScreen; AlphaScreen MKK6 phosphorylation by ASK1, luminescence; Mitogen-activated protein kinase kinase kinase 5 (Homo sapiens), Q99683; inhibition, % at 7.44 µM; 22,000 compounds, 0.99% hits; in the data active means inhibition above about 35%;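 further: 0% = median of compound wells and 100% = no enzyme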
Target sequence (Q99683 whole entry, looked up): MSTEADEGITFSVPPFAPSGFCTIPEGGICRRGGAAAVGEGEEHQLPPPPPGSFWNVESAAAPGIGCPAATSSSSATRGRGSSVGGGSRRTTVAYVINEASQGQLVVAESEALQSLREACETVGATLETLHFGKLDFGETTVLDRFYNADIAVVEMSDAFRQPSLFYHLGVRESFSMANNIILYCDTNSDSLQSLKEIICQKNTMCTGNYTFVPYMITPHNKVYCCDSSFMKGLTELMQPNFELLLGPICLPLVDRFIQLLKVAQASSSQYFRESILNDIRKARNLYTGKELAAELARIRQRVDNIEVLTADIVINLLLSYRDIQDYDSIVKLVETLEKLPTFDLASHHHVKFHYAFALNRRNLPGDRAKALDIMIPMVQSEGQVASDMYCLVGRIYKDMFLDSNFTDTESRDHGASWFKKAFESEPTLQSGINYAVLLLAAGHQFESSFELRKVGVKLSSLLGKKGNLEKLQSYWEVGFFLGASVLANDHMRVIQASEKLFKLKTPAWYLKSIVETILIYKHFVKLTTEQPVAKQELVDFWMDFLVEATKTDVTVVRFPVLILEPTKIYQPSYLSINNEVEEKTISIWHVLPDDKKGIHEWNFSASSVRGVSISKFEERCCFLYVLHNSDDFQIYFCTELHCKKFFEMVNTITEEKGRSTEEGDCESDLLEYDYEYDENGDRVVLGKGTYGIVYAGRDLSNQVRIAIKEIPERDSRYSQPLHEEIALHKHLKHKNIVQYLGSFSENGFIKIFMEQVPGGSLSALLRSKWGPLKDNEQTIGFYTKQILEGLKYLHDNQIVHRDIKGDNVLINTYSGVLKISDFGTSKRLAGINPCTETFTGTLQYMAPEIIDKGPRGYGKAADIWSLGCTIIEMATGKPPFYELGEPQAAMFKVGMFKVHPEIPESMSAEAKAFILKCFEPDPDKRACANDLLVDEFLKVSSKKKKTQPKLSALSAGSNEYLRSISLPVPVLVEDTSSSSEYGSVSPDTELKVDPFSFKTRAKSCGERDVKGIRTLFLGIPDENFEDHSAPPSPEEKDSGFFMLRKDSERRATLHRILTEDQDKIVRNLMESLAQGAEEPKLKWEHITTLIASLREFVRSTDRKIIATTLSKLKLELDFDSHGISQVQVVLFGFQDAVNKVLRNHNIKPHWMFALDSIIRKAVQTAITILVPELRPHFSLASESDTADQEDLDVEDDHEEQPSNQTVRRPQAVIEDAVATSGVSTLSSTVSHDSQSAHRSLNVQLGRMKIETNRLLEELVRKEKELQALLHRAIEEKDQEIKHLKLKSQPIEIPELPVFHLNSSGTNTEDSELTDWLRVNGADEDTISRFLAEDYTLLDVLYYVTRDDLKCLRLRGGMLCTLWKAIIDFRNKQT
* hit, by the source's call; . = not tested or not shown.

SMILES | ULK1 inh | ASK1 inh
COc1nc(NCc2ccccc2)nc(-c2cccc(N)c2)n1 | -22.3 | -7.0
COc1cc(NC(=O)c2cnc(Nc3ncccn3)s2)cc(OC)c1OC | 17.2 | 9.0
N#Cc1cc(-c2ccnc(Nc3ccc(N4CCOCC4)cc3)n2)cc(N2CCNCC2)c1 | 77.6* | 34.8
COc1cc2nc(Nc3ccncc3)nc(Nc3ccc(NC(C)=O)cc3)c2cc1OC | -14.7 | 8.1
COc1cc(Nc2nc(Nc3ccccn3)ncc2C)cc(OC)c1OC | 51.5* | -9.1
CCCC1=NN(C(=O)c2ccc(C)o2)C(O)(C(F)(F)F)C1 (stereo not drawn) | -5.9 | .
O=C(Nc1ccc2[nH]ncc2c1)c1ccc(OC2CCOCC2)nc1 | 7.1 | -16.8
c1ccc(Nc2nc(NCCOc3ccccc3)c3[nH]cnc3n2)cc1 | 28.4 | 6.9
CC(=O)Nc1ccc(NC(=O)c2cnc(-c3cccc(N)c3)s2)cc1 | -18.7 | -0.5
COc1cnc(Nc2ccc(N3CCOCC3)cc2)nc1Nc1ccc(N2CCOCC2)cc1 | 17.1 | -2.0
CCCCCCCCCCCCOS(=O)(=O)O | 19.3 | .
N#Cc1cc(-c2ccnc(Nc3ccc(-n4cnc(N5CCC(O)CC5)n4)cc3)n2)ccc1N1CCC(O)CC1 | 72.1* | -8.6
CC(=O)Nc1ccc(Nc2cc(Nc3ccncc3)ncn2)cc1 | 79.3* | -1.8
CC(=O)c1cccc(-c2cc(NCCN(C(C)C)C(C)C)ncn2)c1 | -5.6 | 3.3
FC(F)(F)c1ccc(Nc2nc(Nc3ccc(N4CCOCC4)cc3)c3ncn(-c4ccsc4)c3n2)cc1 | -8.4 | 16.8
c1cncc(CNc2nc(NC3CC3)c3[nH]cnc3n2)c1 | -5.8 | -3.9
c1ccc(-c2ccnc(Nc3ccc(-c4ncn[nH]4)cc3)n2)cc1 | -10.2 | -16.1
CC(C)[C@H](O)C(=O)N[C@H]1CC[C@H](C(=O)Nc2ccc3[nH]ncc3c2)C1 | 5.3 | -1.4
N[C@H](Cc1cccc(Cl)c1)c1nc2ccc(-c3cn[nH]c3)cc2c(=O)[nH]1 | 28.0 | 31.6
N[C@H]1CC[C@@H](C(=O)Nc2cccc3cnccc23)C1 | -0.9 | -8.8
CC(=O)c1cccc(-c2nc3ncnc(NCCN(C(C)C)C(C)C)c3[nH]2)c1 | -7.0 | 11.6
CC(=O)c1cccc(-c2nc(NCc3cccc(C(F)(F)F)c3)c3ncn(Cc4ccc(C(F)(F)F)cc4)c3n2)c1 | -11.9 | 5.1
COc1cc(Nc2nc(N3CCN(Cc4ccc5c(c4)OCO5)CC3)nc3nc[nH]c23)cc(OC)c1OC | -33.0 | 11.1
COc1nc(OC)nc(Sc2ccc(N)cc2)n1 | 7.5 | .
COc1cc2nc(NCc3ccc4c(c3)OCO4)nc(Nc3cc(OC)c(OC)c(OC)c3)c2cc1OC | -21.4 | 7.8
SMILES | ULK1 inh | ASK1 inh
CC(=O)Nc1ccc(Nc2nc(NC3CCC(O)CC3)nc3c2ncn3C(C)C)cc1 (stereo not drawn) | 61.8* | 9.3
Cn1ncc2cc(Nc3ncc4ccc(-c5cn[nH]c5)cc4n3)ccc21 | 74.7* | 27.1
Cc1cc(NC2CC2)nc(Nc2ccc(N3CCOCC3)cc2)n1 | 5.2 | 7.5
CC(C)n1cnc2c(NCc3nc4ccccc4[nH]3)nc(Nc3ccc4ncccc4c3)nc21 | 45.1* | 2.0
CCCNc1nc(Nc2cc(OC)c(OC)c(OC)c2)nc2nc[nH]c12 | 59.0* | -41.2
CN1CCN(C(=O)c2ccc(-c3cccc(C(=O)NCc4cccnc4)n3)cc2)CC1 | 9.3 | 6.0
FC(F)(F)c1ccc(Cn2cnc3c(Nc4ccccc4)nc(N4CCc5ccccc5C4)nc32)cc1 | 10.5 | 9.6
Clc1ccc(-c2cnc(N3CCC4(CC3)OCCO4)nc2)cc1 | -3.6 | .
CC(=O)Nc1ccc(Nc2nc(-c3cccc(N)c3)nc3c2ncn3C(C)C)cc1 | 35.0 | 5.3
FC(F)(F)c1ccc(Cn2cnc3c(NCc4cccnc4)nc(-c4csc5ccccc45)nc32)cc1 | -41.9 | -20.3
Cn1nccc1Nc1cccc(C(=O)Nc2ccc(N3CCOCC3)cc2)n1 | 44.6* | -28.2
O=C(Nc1ccc(N2CCOCC2)cc1)c1cnc(NCCCN2CCCC2=O)s1 | 56.0* | -5.1
Cn1c(Nc2nc(NCCO)c3ncn(CCN4CCCC4=O)c3n2)nc2ccccc21 | 73.4* | 1.7
CCCCCCCCCCCCCCCC(=O)OCC(O)[C@H]1OC[C@H](O)[C@H]1O (stereo partly drawn) | -10.3 | .
Cc1cnc(Nc2ccc(N3CCOCC3)cc2)nc1NCc1cccnc1 | 24.7 | 16.6
CC(C)c1cc(C(C)C)c(CC(=O)NS(=O)(=O)Oc2c(C(C)C)cccc2C(C)C)c(C(C)C)c1 | 85.2* | .
CC(=O)c1cccc(-c2ccc(C(=O)NC3CCN(Cc4ccccc4)CC3)s2)c1 | -8.1 | 4.2
COc1cc(Nc2nc(N3CCN(c4ccccn4)CC3)nc3c2ncn3Cc2ccc(C(F)(F)F)cc2)cc(OC)c1OC | -16.4 | 27.2
O=C(Nc1ccc(N2CCOCC2)cc1)c1ccc2nc(Nc3ccccn3)sc2c1 | 51.5* | -31.8
CC(=O)Nc1ccc(NC(=O)c2cnc(NCc3cccnc3)s2)cc1 | 4.9 | 2.3
OC[C@H]1OC(O)[C@H](O)[C@@H](O)[C@H]1O (stereo partly drawn) | 9.9 | .
O=C(NC1CC1)c1cnc(Nc2ncccn2)s1 | 44.4* | -2.2
Cc1cnc(CNC(=O)c2ccc3cncc(-c4ccccc4)c3n2)cn1 | 1.7 | .
Cc1cnc(Nc2ccncc2)nc1NCCOc1ccccc1 | 50.3* | 6.0
Cc1cnc(Nc2cccc(N(C)C)c2)nc1Nc1ccc(N2CCOCC2)cc1 | 37.4 | 22.9
SMILES | ULK1 inh | ASK1 inh
O=C(COc1ccccc1F)NCc1nnnn1-c1cccc(F)c1 | -11.1 | .
CCOc1cc(/C=N\NC(=O)c2n[nH]c3c2CCCC3)ccc1O | 44.4* | .
OCCNc1nc(Nc2ccc(-n3ccnc3)cc2)nc2nc[nH]c12 | 56.2* | -60.2
Nc1nc(NCCc2ccc(O)cc2)cc(NC2CCN(Cc3ccccc3)CC2)n1 | 3.0 | -0.4
CC(O)CNC(=O)C(=O)NC1CCCCC1 (stereo not drawn) | -7.1 | .
CCC(=O)c1c(O)cc(O)cc1O | 62.0* | .
CC[C@H](NC(=O)C(Oc1nc(OC)cc(OC)n1)C(C)C)C(=O)OC(C)(C)C (stereo partly drawn) | 0.2 | .
NC(=O)c1ccc(Nc2ncc(Cl)c(-c3ccccc3)n2)cc1 | 31.1 | 9.4
O=C(Nc1ccc(N2CCOCC2)cc1)c1cnc(N2CCOCC2)s1 | 44.8* | 4.0
CC(=O)Nc1ccc(Nc2nc(-c3ccc(N4CCOCC4)nc3)nc3c2ncn3C(C)C)cc1 | 43.8* | 10.3
CCN(CC)C(=O)C1CCCN(c2cc(C(=O)NCCO)c3ccccc3n2)C1 (stereo not drawn) | 4.2 | 2.0
O=C1CCCN1CCn1cnc2c(NCc3ccccc3)nc(Nc3ccccc3)nc21 | -23.8 | 15.7
O=C(NCCOc1ccccc1)c1csc(Nc2ncccn2)n1 | -1.5 | -4.4
O=C(NCCc1ccc(O)cc1)c1cnc(NCCN2CCOCC2)s1 | -3.0 | 16.1
c1ccc(CNc2ncnc3nc(N4CCN(Cc5ccc6c(c5)OCO6)CC4)[nH]c23)cc1 | -12.9 | 0.2
CCN(CC)c1nc(NCCN(C(C)C)C(C)C)nc(N2CCN(c3ccccn3)CC2)n1 | 1.9 | 7.2
COc1cc(N2CCOCC2)ccc1Nc1cc(Nc2ccccn2)c(C(F)(F)F)cn1 | 38.8 | 24.6
